# Measurements: the antibiotic and cytotoxicity screens of Wong et al. (2023)
# Screen size: about 39,000 compounds; about 1,500 (3.8%) were called active. The list comes from a sample in which actives are over-represented; it also holds similar structures and randomly drawn compounds.
# Tested on: HSkMC (human skeletal muscle cells)
# Test: cytotoxicity call (relative viability < 0.9)
# Details: 10 µM
row,Compound,cytotoxicity call
1,C[C@H]1CCCCO[C@@H](CN(C)Cc2ccncc2)[C@@H](C)CN([C@@H](C)CO)C(=O)c2cc(NC(=O)C3CCCCC3)ccc2O1,inactive
2,COc1ccc(S(=O)(=O)Nc2cccc3c2O[C@H](CN(C)Cc2ccncc2)[C@@H](C)CN([C@H](C)CO)C3=O)cc1,inactive
3,C[C@@H]1CN([C@H](C)CO)S(=O)(=O)c2ccc(C#Cc3ccncc3)cc2O[C@@H]1CN(C)C(=O)C1CCOCC1,inactive
4,CN(C)CC(=O)N1[C@@H]2c3cccc(=O)n3C[C@H]1[C@H](CO)[C@H]2C(=O)NCc1ccccc1,inactive
5,O=C(C[C@@H]1CC[C@H]2[C@@H](COC[C@@H](O)CN2S(=O)(=O)c2ccc(Cl)cc2)O1)NCCN1CCCC1,inactive
6,C[C@H]1CN([C@@H](C)CO)C(=O)Cc2cc(NS(=O)(=O)c3ccc(Cl)cc3)ccc2O[C@H]1CN(C)S(=O)(=O)c1cn(C)cn1,inactive
7,COc1ccc2c3c([nH]c2c1)[C@H](CO)N(C[C@]13CCN(CC1)C(=O)c1cnccn1)C(=O)c1cnccn1,inactive
8,CCOC(=O)Cn1cccc2oc(=O)nc1-2,inactive
9,C[C@H](CO)N1C[C@H](C)[C@@H](CN(C)Cc2ccc(Cl)c(Cl)c2)Oc2ccc(NC(=O)Nc3ccc4c(c3)OCO4)cc2CC1=O,active
10,C[C@](N)(Cc1ccc(O)c(O)c1)C(=O)O,inactive
11,C[C@@H]1CN([C@H](C)CO)C(=O)c2cc(NS(=O)(=O)c3ccc(F)cc3)ccc2O[C@H]1CN(C)Cc1ccc(Oc2ccccc2)cc1,inactive
12,C[C@H](CO)N1C[C@H](C)[C@@H](CN(C)Cc2ccc(C(F)(F)F)cc2)Oc2ccc(NS(=O)(=O)c3ccc(Cl)cc3)cc2C1=O,active
13,Cc1noc(C)c1S(=O)(=O)Nc1ccc2c(c1)C(=O)N([C@H](C)CO)C[C@H](C)[C@H](CN(C)C(=O)Nc1cccc3ccccc13)OCCCC[C@@H](C)O2,inactive
14,COc1ccc(NC(=O)Nc2ccc3c(c2)C(=O)N([C@@H](C)CO)C[C@@H](C)[C@@H](CN(C)C(=O)Nc2ccc4c(c2)OCO4)OCCCC[C@@H](C)O3)cc1,inactive
15,C[C@H](CO)N1C[C@H](C)[C@H](CN(C)Cc2ccc(Cl)c(Cl)c2)Oc2ccc(NC(=O)Nc3ccc4c(c3)OCO4)cc2CC1=O,active
16,Cc1noc(C)c1NC(=O)Nc1ccc2c(c1)C(=O)N([C@@H](C)CO)C[C@H](C)[C@@H](CN(C)C(=O)Nc1c(C)noc1C)OCCCC[C@H](C)O2,inactive
17,O[C@@H](COc1cccc2ncccc12)CN1CCN([C@@H]2c3ccccc3[C@@H]3[C@H](c4ccccc42)C3(F)F)CC1,active
18,Nc1ccccc1CO,inactive

row,Compound,cytotoxicity call
1,CC(C)NC(=O)N(C)C[C@@H]1Oc2ccc(NS(=O)(=O)c3cn(C)cn3)cc2CC(=O)N([C@H](C)CO)C[C@H]1C,inactive
2,C[C@H](CO)N1C[C@H](C)[C@H](CN(C)C(=O)c2ccc3c(c2)OCO3)Oc2cc(-c3cncnc3)ccc2S1(=O)=O,inactive
3,Cc1ccc(S(=O)(=O)Nc2ccc3c(c2)C(=O)N([C@@H](C)CO)C[C@@H](C)[C@@H](CN(C)Cc2ccc(Cl)c(Cl)c2)O3)cc1,active
4,CCS(=O)(=O)N1C[C@]2(CN(C2)C(=O)c2ccc3c(c2)OCO3)c2c(n(c3cc(ccc23)OC)C)[C@@H]1CO,inactive
5,C[C@@H]1CCCCO[C@H](CN(C)Cc2ccc3c(c2)OCO3)[C@@H](C)CN([C@H](C)CO)C(=O)c2cc(NC(=O)Nc3ccc(C(F)(F)F)cc3)ccc2O1,active
6,C[C@@H]1CN([C@H](C)CO)C(=O)c2cc(NC(=O)Nc3ccccc3)ccc2O[C@@H]1CN(C)Cc1ccc(Cl)c(Cl)c1,inactive
7,COc1ccc2c3c(n(c2c1)C)[C@@H](CO)N(CC1CC1)C[C@]13CCN(CC1)S(=O)(=O)c1cn(cn1)C,inactive
8,C[C@H](CO)N1C[C@H](C)[C@@H](CN(C)C(=O)Nc2ccc(C(F)(F)F)cc2)Oc2ccc(NC(=O)Cc3ccccc3)cc2CC1=O,inactive
9,C[C@@H]1CN([C@@H](C)CO)C(=O)c2cc(NS(C)(=O)=O)ccc2O[C@H]1CN(C)Cc1ccc(C(=O)Nc2ccccc2N)cc1,inactive
10,C[C@H]1CN([C@@H](C)CO)C(=O)Cc2cc(NC(=O)Nc3ccc(C(F)(F)F)cc3)ccc2O[C@H]1CN(C)C(=O)Nc1cccc2ccccc12,inactive
11,O=C(C[C@@H]1CC=CC[C@H](NC(=O)OCC2c3ccccc3-c3ccccc32)C(=O)O[C@H](c2ccccc2)CNC1=O)N[C@H](CO)Cc1ccccc1,active
12,C[C@@H]1CN([C@@H](C)CO)C(=O)c2cc(N(C)C)ccc2O[C@@H](C)CCCCO[C@@H]1CN(C)C(=O)Nc1cccc2ccccc12,inactive
13,COc1ccccc1S(=O)(=O)N(C)C[C@@H]1OCc2cnnn2CCCC(=O)N([C@@H](C)CO)C[C@H]1C,inactive
14,COc1ccc(NC(=O)Nc2ccc3c(c2)CC(=O)N([C@@H](C)CO)C[C@@H](C)[C@H](CN(C)Cc2ccc(Cl)c(Cl)c2)O3)cc1,inactive
15,C[C@@H]1CCCCO[C@H](CN(C)C(=O)Cc2ccccc2)[C@H](C)CN([C@H](C)CO)C(=O)c2cc(NS(=O)(=O)c3ccc(Cl)cc3)ccc2O1,inactive
16,C[C@H](CO)N1C[C@H](C)[C@@H](CN(C)Cc2ccc(-c3ccccc3)cc2)Oc2ccc(NC(=O)Nc3ccc(C(F)(F)F)cc3)cc2C1=O,active
17,CCS(=O)(=O)Nc1ccc2c(c1)C(=O)N(C)[C@@H]1CC[C@H](CC(=O)N[C@H]3CCN(Cc4ccccc4)C3)O[C@H]1CO2,inactive
